The record followed here is ChEMBL document CHEMBL3988442, “University of Dundee, Small-Polar-MMV Screening Library” (2021).

The first assay concerns the target T1, Tyrosyl-tRNA synthetase, putative (Trypanosoma cruzi (strain CL Brener)) (UniProt Q4DSP6).
T1 sequence (whole entry): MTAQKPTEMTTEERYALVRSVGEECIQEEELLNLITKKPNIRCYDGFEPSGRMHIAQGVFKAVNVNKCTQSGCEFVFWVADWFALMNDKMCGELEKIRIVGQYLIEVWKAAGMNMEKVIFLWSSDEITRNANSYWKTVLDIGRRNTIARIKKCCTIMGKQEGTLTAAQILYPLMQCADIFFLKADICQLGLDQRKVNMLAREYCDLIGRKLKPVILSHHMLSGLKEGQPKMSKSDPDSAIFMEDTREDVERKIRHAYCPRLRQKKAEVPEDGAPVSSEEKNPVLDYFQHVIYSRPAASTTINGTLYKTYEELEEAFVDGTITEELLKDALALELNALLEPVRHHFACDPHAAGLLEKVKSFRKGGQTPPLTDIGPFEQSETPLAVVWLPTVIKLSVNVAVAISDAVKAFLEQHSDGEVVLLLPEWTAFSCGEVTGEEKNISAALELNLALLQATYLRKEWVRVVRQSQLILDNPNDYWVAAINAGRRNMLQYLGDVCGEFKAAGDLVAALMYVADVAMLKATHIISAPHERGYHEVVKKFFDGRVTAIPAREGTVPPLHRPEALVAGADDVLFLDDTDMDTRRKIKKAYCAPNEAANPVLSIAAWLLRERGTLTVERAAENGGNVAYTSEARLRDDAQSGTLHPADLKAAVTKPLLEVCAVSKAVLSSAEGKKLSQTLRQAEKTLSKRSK
The assay can be described thus: Trypanosoma cruzi tyrosyl tRNA synthetase (TcYRS) SOP. On the set-up: scale not given: direction of the effect not stated beside the values. The note with it: 30 µM. Type of assay: functional.
For the compound `COc1cccc(CN2CCCC(Nc3cccc(F)c3)C2)c1O` (stereo not given), the Percent Effect came out at 11.1%.
As to `CS(=O)(=O)Cc1ccc(CNC(=O)c2cccnc2O)cc1`, the Percent Effect came to 7.59%.
As to `N#Cc1ccnc(N2CCN(CC(O)c3cccc(F)c3)CC2)c1` (stereo not given), the Percent Effect came out at 11.1%.
Regarding `CN1C(=O)C[C@@H]2[C@@H]1CCN2S(=O)(=O)Cc1ccccc1`, the Percent Effect was determined as 3.7%.
With `Cn1ncc2c1C(COCC1CC1)CN(Cc1ccc(F)cc1)C2` (stereo not given), the Percent Effect came out at 15.4%.
As for `CCC1=N[C@@]2(CC[C@@H]3CN(C(=O)NCC(C)C)C[C@@H]32)C(=O)N1CC(C)C`, the Percent Effect worked out at 10%.
`CC(O)CN1CCN(C(=O)c2cnn(-c3ccccc3F)c2)CC1` (stereo not given): the Percent Effect came out at 8.64%.
With `O=C(CCc1nccs1)N1CCN(c2ccc(Br)cn2)CC1`, the Percent Effect was found to be 7.06%.
For `Cc1cc(CN2CC[C@H]3C(=O)N(c4ccccc4)CCO[C@H]3C2)no1`, the Percent Effect was found to be 11.5%.
The same measure, in the same setting: the result for `Cn1cc(-c2csc(N3CCN(C(=O)OC(C)(C)C)CC3)n2)cn1` reads 12.8%; that for `Cc1noc(C(C)C)c1C(=O)NCc1cccc(N(C)C)c1`, 9.76%; that for `Cc1ccc(N2CCCc3sc(C(=O)NCc4cccnc4)nc32)nn1`, 6.17%.
Regarding `Cc1nc2ccccc2nc1CN1CCCC1Cn1cncn1` (stereo not given), the Percent Effect amounted to 21.2%.
Same read-out and setting: under `CC(C)C(=O)N1CCN(C(=O)CCc2nnc(-c3ccccc3)o2)CC1` stands 8.86%.
Take `Cn1cnnc1C1CCCN(C(=O)NCc2ccc3c(c2)OCO3)C1` (stereo not given): the Percent Effect amounted to 23.5%.
`CCn1cc(NC(=O)NCC2(N3CCOCC3)CCSC2)cn1` (stereo not given): the Percent Effect was 7.32%.
`CS(=O)(=O)NC1CCN(C(=O)NCCNc2ccccn2)CC1`: the Percent Effect was 1.22%.
For `Cc1cccc(-n2ncc(C(=O)N3CCn4c(C)nnc4C3)c2C)c1`, the Percent Effect is 3.7%.
The same measure, in the same setting: under `O=C(c1cscn1)N1CCC[C@]2(C[C@H](OCC3CC3)CO2)C1` stands 1.28%; under `N#Cc1cccnc1NCc1cccnc1N1CCC(C(N)=O)CC1`, 13.6%.
Same read-out and setting: the result for `c1cnc(NCc2noc3c2CN(CCN2CCCC2)CC3)nc1` reads 22.5%; that for `NC(=O)C1CCN(c2nc3nccc(-c4ccccc4)c3c(=O)[nH]2)CC1`, 6.17%.
Turning to `Cc1cc(NC(=O)NCc2ccccn2)n(C)n1`, the Percent Effect is 12.7%.
As to `Fc1ccc(CN2CCC(c3nccnc3-n3ccnc3)CC2)cc1`, the Percent Effect is 3.9%.
The same measure, in the same setting: the result for `O=C(c1ccc(-n2cccn2)nc1)N1CCCN(c2cccnn2)CC1` reads 0%; that for `CCN(CC)c1ccc(C(=O)NCc2cccnc2-n2cncn2)cn1`, 11.1%.
As to `CCCNC(=O)CCNC(=O)Cc1nc(-c2ccco2)oc1C`, the Percent Effect was 8.64%.
Regarding `CN1CCCC(CNC(=O)N2CCN(Cc3ccon3)CC2)C1` (stereo not given), the Percent Effect was determined as 8.64%.
The same measure, in the same setting: the result for `Cc1nc(C(C)(C)NC(=O)Nc2ccccc2)no1` reads 0%.
`CSCc1cccc(S(=O)(=O)NCCCN2CCOCC2)c1`: the Percent Effect was found to be 11.1%.
With `CN(Cc1ccsc1)C(=O)Nc1cccnc1N1CCCC1`, the Percent Effect stood at 3.7%.
Same read-out and setting: under `CC(C)n1c(C2CCCN(Cc3ccnn3C)C2)nc2ccccc21` (stereo not given) stands 14.1%; under `Cc1cc(CC(=O)N2CCCC2c2nc(C(C)C)no2)on1` (stereo not given), 15.4%; under `COc1cccc(CNc2nc(O)cc(C3CC(=O)N(C)C3)n2)c1` (stereo not given), -1.3%.
Still for that read-out and setting: under `CC(=O)N1CCn2cc(CNC(=O)c3cccn3C)nc2C1` stands 14.1%; under `O=C1CC(c2ccccc2)C2(CCN(CC3CC3)CC2)N1` (stereo not given), 20%; under `CNC(=O)CSc1nc2c(cnn2Cc2ccc(F)cc2)c(=O)[nH]1`, 10%.
With `Cc1nc(C(=O)N2CCC(Nc3cccnn3)CC2)cs1`, the Percent Effect turned out to be 18.8%.
In the case of `COc1cccc(OCc2cc(C(=O)NC[C@H]3CCCN3)n[nH]2)c1`, the Percent Effect amounted to 12.8%.
With `Cc1ccc(CN2CCc3ncnc(C4CCOC4)c3CC2)s1` (stereo not given), the Percent Effect was 25%.

The next assay deals with Chromo domain-containing protein 1 (Saccharomyces cerevisiae (strain ATCC 204508 / S288c) (Baker's yeast)) (UniProt P32657). Nature of the assay: ScCHD-1 Enzyme Inhibition Assay. Type of assay: functional. Further details: scale not given: in the data most compounds retested in dose-response had high values. The note with it: 30 µM.
Chromo domain-containing protein 1 (Saccharomyces cerevisiae (strain ATCC 204508 / S288c) (Baker's yeast)), sequence (P32657 whole entry, the tested form may be a part): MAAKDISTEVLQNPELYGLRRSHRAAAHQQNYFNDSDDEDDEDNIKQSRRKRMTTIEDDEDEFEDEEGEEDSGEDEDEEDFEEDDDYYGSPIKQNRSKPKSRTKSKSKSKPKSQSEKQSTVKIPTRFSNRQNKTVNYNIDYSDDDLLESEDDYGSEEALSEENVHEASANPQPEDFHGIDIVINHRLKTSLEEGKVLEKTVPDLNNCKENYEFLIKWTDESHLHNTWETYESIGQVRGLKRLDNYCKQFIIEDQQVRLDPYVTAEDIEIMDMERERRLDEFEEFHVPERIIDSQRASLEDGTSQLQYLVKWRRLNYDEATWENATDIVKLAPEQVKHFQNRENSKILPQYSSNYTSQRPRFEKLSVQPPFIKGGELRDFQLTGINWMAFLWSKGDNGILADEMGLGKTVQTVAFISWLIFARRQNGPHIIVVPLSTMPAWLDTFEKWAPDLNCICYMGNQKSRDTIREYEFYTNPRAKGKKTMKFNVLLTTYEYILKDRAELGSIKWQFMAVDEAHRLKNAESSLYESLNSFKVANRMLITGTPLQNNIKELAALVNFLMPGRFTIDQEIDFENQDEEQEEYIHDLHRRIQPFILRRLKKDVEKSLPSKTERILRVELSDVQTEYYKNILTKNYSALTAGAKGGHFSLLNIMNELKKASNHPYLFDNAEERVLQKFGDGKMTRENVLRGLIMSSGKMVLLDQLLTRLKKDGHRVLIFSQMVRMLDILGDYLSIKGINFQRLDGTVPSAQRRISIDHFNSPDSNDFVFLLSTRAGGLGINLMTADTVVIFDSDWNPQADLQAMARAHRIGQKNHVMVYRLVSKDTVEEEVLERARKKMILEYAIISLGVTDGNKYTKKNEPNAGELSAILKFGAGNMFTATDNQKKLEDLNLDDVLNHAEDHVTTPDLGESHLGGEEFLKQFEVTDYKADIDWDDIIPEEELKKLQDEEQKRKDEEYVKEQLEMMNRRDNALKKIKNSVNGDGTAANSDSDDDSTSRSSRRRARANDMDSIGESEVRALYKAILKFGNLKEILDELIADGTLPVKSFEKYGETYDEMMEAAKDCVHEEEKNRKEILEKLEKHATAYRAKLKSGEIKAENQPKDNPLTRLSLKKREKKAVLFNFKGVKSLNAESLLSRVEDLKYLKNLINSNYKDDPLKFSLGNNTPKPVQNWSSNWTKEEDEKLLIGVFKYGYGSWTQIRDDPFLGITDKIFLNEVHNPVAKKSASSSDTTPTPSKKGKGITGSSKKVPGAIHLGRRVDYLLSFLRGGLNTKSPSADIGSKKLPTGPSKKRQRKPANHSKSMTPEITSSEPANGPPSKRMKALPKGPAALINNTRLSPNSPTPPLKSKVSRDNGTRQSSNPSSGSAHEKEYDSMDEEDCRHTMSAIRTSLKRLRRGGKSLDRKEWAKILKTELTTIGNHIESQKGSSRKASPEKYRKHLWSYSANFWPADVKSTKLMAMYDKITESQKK
For `COc1cccc(CN2CCCC(Nc3cccc(F)c3)C2)c1O` (stereo not given), the Percent Effect was -12.4%.
Still for that read-out and setting: the result for `CS(=O)(=O)Cc1ccc(CNC(=O)c2cccnc2O)cc1` reads -7.98%.
As for `N#Cc1ccnc(N2CCN(CC(O)c3cccc(F)c3)CC2)c1` (stereo not given), the Percent Effect is -2.53%.
For the compound `CN1C(=O)C[C@@H]2[C@@H]1CCN2S(=O)(=O)Cc1ccccc1`, the Percent Effect turned out to be 6.94%.
`Cn1ncc2c1C(COCC1CC1)CN(Cc1ccc(F)cc1)C2` (stereo not given): the Percent Effect was -6.67%.
`CCC1=N[C@@]2(CC[C@@H]3CN(C(=O)NCC(C)C)C[C@@H]32)C(=O)N1CC(C)C`: the Percent Effect was -6.18%.
As for `CC(O)CN1CCN(C(=O)c2cnn(-c3ccccc3F)c2)CC1` (stereo not given), the Percent Effect is -7.25%.
In the case of `O=C(CCc1nccs1)N1CCN(c2ccc(Br)cn2)CC1`, the Percent Effect is -21.6%.
As to `Cc1cc(CN2CC[C@H]3C(=O)N(c4ccccc4)CCO[C@H]3C2)no1`, the Percent Effect is -1.25%.
In the case of `Cn1cc(-c2csc(N3CCN(C(=O)OC(C)(C)C)CC3)n2)cn1`, the Percent Effect was -1.57%.
The same measure, in the same setting: under `Cc1noc(C(C)C)c1C(=O)NCc1cccc(N(C)C)c1` stands -8%.
Regarding `Cc1ccc(N2CCCc3sc(C(=O)NCc4cccnc4)nc32)nn1`, the Percent Effect was -2.84%.
As for `Cc1nc2ccccc2nc1CN1CCCC1Cn1cncn1` (stereo not given), the Percent Effect is -23.2%.
Take `CC(C)C(=O)N1CCN(C(=O)CCc2nnc(-c3ccccc3)o2)CC1`: the Percent Effect was -7.27%.
In the case of `Cn1cnnc1C1CCCN(C(=O)NCc2ccc3c(c2)OCO3)C1` (stereo not given), the Percent Effect was -12.6%.
Same read-out and setting: the result for `CCn1cc(NC(=O)NCC2(N3CCOCC3)CCSC2)cn1` (stereo not given) reads -4.92%; that for `CS(=O)(=O)NC1CCN(C(=O)NCCNc2ccccn2)CC1`, -1.89%; that for `Cc1cccc(-n2ncc(C(=O)N3CCn4c(C)nnc4C3)c2C)c1`, -0.99%.
Still for that read-out and setting: the result for `O=C(c1cscn1)N1CCC[C@]2(C[C@H](OCC3CC3)CO2)C1` reads 1.14%; that for `N#Cc1cccnc1NCc1cccnc1N1CCC(C(N)=O)CC1`, 1.32%.
As for `c1cnc(NCc2noc3c2CN(CCN2CCCC2)CC3)nc1`, the Percent Effect was -8.39%.
Consider `NC(=O)C1CCN(c2nc3nccc(-c4ccccc4)c3c(=O)[nH]2)CC1`, for which the Percent Effect was -5.09%.
As for `Cc1cc(NC(=O)NCc2ccccn2)n(C)n1`, the Percent Effect was -12.3%.
With `Fc1ccc(CN2CCC(c3nccnc3-n3ccnc3)CC2)cc1`, the Percent Effect was -17.3%.
Take `O=C(c1ccc(-n2cccn2)nc1)N1CCCN(c2cccnn2)CC1`: the Percent Effect is -11.3%.
On the same count and under the same terms, under `CCN(CC)c1ccc(C(=O)NCc2cccnc2-n2cncn2)cn1` stands -5.91%; under `CCCNC(=O)CCNC(=O)Cc1nc(-c2ccco2)oc1C`, -3.56%.
In the case of `CN1CCCC(CNC(=O)N2CCN(Cc3ccon3)CC2)C1` (stereo not given), the Percent Effect is -5.38%.
Same read-out and setting: under `Cc1nc(C(C)(C)NC(=O)Nc2ccccc2)no1` stands -0.168%; under `CSCc1cccc(S(=O)(=O)NCCCN2CCOCC2)c1`, -3.9%.
`CN(Cc1ccsc1)C(=O)Nc1cccnc1N1CCCC1`: the Percent Effect was -2.06%.
Same read-out and setting: under `CC(C)n1c(C2CCCN(Cc3ccnn3C)C2)nc2ccccc21` (stereo not given) stands -3.27%; under `Cc1cc(CC(=O)N2CCCC2c2nc(C(C)C)no2)on1` (stereo not given), -9.95%.
On to `COc1cccc(CNc2nc(O)cc(C3CC(=O)N(C)C3)n2)c1` (stereo not given), for which the Percent Effect was -11.6%.
For the compound `CC(=O)N1CCn2cc(CNC(=O)c3cccn3C)nc2C1`, the Percent Effect is -2.9%.
`O=C1CC(c2ccccc2)C2(CCN(CC3CC3)CC2)N1` (stereo not given): the Percent Effect is -5.25%.
Take `CNC(=O)CSc1nc2c(cnn2Cc2ccc(F)cc2)c(=O)[nH]1`: the Percent Effect was -6.75%.
With `Cc1nc(C(=O)N2CCC(Nc3cccnn3)CC2)cs1`, the Percent Effect is -20.4%.
Same read-out and setting: under `COc1cccc(OCc2cc(C(=O)NC[C@H]3CCCN3)n[nH]2)c1` stands -5.02%; under `Cc1ccc(CN2CCc3ncnc(C4CCOC4)c3CC2)s1` (stereo not given), -6.72%.
